# Assay results from PubChem BioAssay AID1159580 (chemical genetic matrix, 2015).
# “And” between values parts separate entries of the source, which are not always exact repeats. Equal entries are not always repeated. About 2,000 (36%) of roughly 5,500 compounds were called active. Another 18% or so got no clear call; they are omitted. The list shows a part of the results. Unmarked numbers belong to inactive results. Cut-off read from the data, not from the text of the source: active = normalized growth mostly below about 0.91 (no sharp cut-off); inconclusive = no clear call, values can overlap the other calls; inactive = mostly above about 0.92.
# Experiment: chemical genetic growth profiling, strain panel (AID 1159580);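 note: tested at 20 µM; growth read once vehicle control cultures reached saturation at 30 °C; 1 = growth at the plate median or of vehicle wells; lower values mean less growth of the strain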
# Settings: growth OD
# [1] = S. cerevisiae deletion strains, locus YAL013W, strain DEP1, hits give low values
# [2] = S. cerevisiae deletion strains, locus YDR150W, strain NUM1, hits give low values
# [3] = S. cerevisiae deletion strains, locus YMR307W, strain GAS1, hits give low values
# [4] = S. cerevisiae deletion strains, locus YNL128W, strain TEP1, hits give low values
# [5] = S. cerevisiae deletion strains, locus YNL153C, strain GIM3, hits give low values
# [6] = S. cerevisiae deletion strains, locus YPL055C, strain LGE1, hits give low values
smiles,measurement,setting,value
CCN1C(=O)C=CC1=O,normalized growth,[1],1.04
same,normalized growth,"S. cerevisiae deletion strains, locus YAL040C, strain CLN3, hits give low values",1
same,normalized growth,"S. cerevisiae deletion strains, locus YCL061C, strain MRC1 (second series), hits give low values",1.01
same,normalized growth,[2],1.01
same,normalized growth,"S. cerevisiae deletion strains, locus YDR363W, strain ESC2, hits give low values",0.992
same,normalized growth,"S. cerevisiae deletion strains, locus YER002W, strain NOP16, hits give low values",1
same,normalized growth,[3],1.02
same,normalized growth,[4],1.03
same,normalized growth,[5],1.02
same,normalized growth,"S. cerevisiae deletion strains, locus YNL175C, strain NOP13, hits give low values",1.01
same,normalized growth,"S. cerevisiae deletion strains, locus YNL197C, strain WHI3, hits give low values",1.01
same,normalized growth,"S. cerevisiae deletion strains, locus YNL224C, strain SQS1, hits give low values",1
same,normalized growth,"S. cerevisiae deletion strains, locus YOR083W, strain WHI5 (second series), hits give low values",1.07
same,normalized growth,[6],1.09
C[C@@]12C(=O)OC(=O)[C@]1(C)C1CCC2O1,normalized growth,[1],0.966
same,normalized growth,"S. cerevisiae deletion strains, locus YBR021W, strain FUR4, hits give low values",0.808 (active)
same,normalized growth,"S. cerevisiae deletion strains, locus YBR229C, strain ROT2, hits give low values",0.913 (active)
same,normalized growth,"S. cerevisiae deletion strains, locus YCL029C, strain bik1, hits give low values",0.685 (active)
same,normalized growth,"S. cerevisiae deletion strains, locus YDL035C, strain GPR1, hits give low values",0.919
same,normalized growth,"S. cerevisiae deletion strains, locus YDL074C, strain BRE1, hits give low values",0.662 (active)
same,normalized growth,"S. cerevisiae deletion strains, locus YDL101C, strain DUN1, hits give low values",0.971
same,normalized growth,"S. cerevisiae deletion strains, locus YDL134C, strain PPH21, hits give low values",0.939
same,normalized growth,"S. cerevisiae deletion strains, locus YDL185W, strain tfp1, hits give low values",0.106 (active)
same,normalized growth,"S. cerevisiae deletion strains, locus YDL192W, strain arf1, hits give low values",0.87 (active)
same,normalized growth,"S. cerevisiae deletion strains, locus YDR101C, strain arx1, hits give low values",0.715 (active)
same,normalized growth,[2],0.926
same,normalized growth,"S. cerevisiae deletion strains, locus YDR162C, strain NBP2, hits give low values",0.824 (active)
same,normalized growth,"S. cerevisiae deletion strains, locus YDR318W, strain mcm21, hits give low values",0.681 (active)
same,normalized growth,"S. cerevisiae deletion strains, locus YDR388W, hits give low values",0.85 (active)
same,normalized growth,"S. cerevisiae deletion strains, locus YDR502C, strain sam2, hits give low values",0.826 (active)
same,normalized growth,"S. cerevisiae deletion strains, locus YEL061C, strain CIN8, hits give low values",0.91 (active)
same,normalized growth,"S. cerevisiae deletion strains, locus YER110C, hits give low values",0.902
same,normalized growth,"S. cerevisiae deletion strains, locus YER155C, strain BEM2, hits give low values",0.887 (active)
same,normalized growth,"S. cerevisiae deletion strains, locus YER167W, strain BCK2, hits give low values",0.895 (active)
same,normalized growth,"S. cerevisiae deletion strains, locus YGL078C, strain dbp3, hits give low values",0.15 (active)
same,normalized growth,"S. cerevisiae deletion strains, locus YGL086W, strain mad1, hits give low values",0.911 (active)
same,normalized growth,"S. cerevisiae deletion strains, locus YGL248W, strain PDE1, hits give low values",0.932
same,normalized growth,"S. cerevisiae deletion strains, locus YGR078C, strain PAC10, hits give low values",0.869
same,normalized growth,"S. cerevisiae deletion strains, locus YGR135W, strain pre9, hits give low values",0.785 (active)
same,normalized growth,"S. cerevisiae deletion strains, locus YGR229C, strain SMI1, hits give low values",1.02
same,normalized growth,"S. cerevisiae deletion strains, locus YGR252W, strain gcn5, hits give low values",0.848
same,normalized growth,"S. cerevisiae deletion strains, locus YHR030C, strain SLT2, hits give low values",0.0503 (active) and 0.0957 (active)
same,normalized growth,"S. cerevisiae deletion strains, locus YHR079C, strain IRE1 (second series), hits give low values",0.782 (active)
same,normalized growth,"S. cerevisiae deletion strains, locus YHR079C, strain IRE1, hits give low values",0.173 (active)
same,normalized growth,"S. cerevisiae deletion strains, locus YHR094C, strain hxt1, hits give low values",0.861 (active)
same,normalized growth,"S. cerevisiae deletion strains, locus YHR129C, strain ARP1, hits give low values",0.877 (active)
same,normalized growth,"S. cerevisiae deletion strains, locus YHR200W, strain rpn10, hits give low values",0.82 (active)
same,normalized growth,"S. cerevisiae deletion strains, locus YIL066C, strain RNR3, hits give low values",0.924
same,normalized growth,"S. cerevisiae deletion strains, locus YIL073C, strain SPO22, hits give low values",0.968
same,normalized growth,"S. cerevisiae deletion strains, locus YIL125W, strain kgd1, hits give low values",0.23 (active)
same,normalized growth,"S. cerevisiae deletion strains, locus YIR030C, strain dcg1, hits give low values",0.869 (active)
same,normalized growth,"S. cerevisiae deletion strains, locus YJL095W, strain BCK1, hits give low values",0.0568 (active) and 0.105 (active)
same,normalized growth,"S. cerevisiae deletion strains, locus YJL134W, strain LCB3, hits give low values",0.929
same,normalized growth,"S. cerevisiae deletion strains, locus YJL168C, strain set2, hits give low values",0.798 (active)
same,normalized growth,"S. cerevisiae deletion strains, locus YJL187C, strain SWE1 (second series), hits give low values",0.895
same,normalized growth,"S. cerevisiae deletion strains, locus YJR043C, strain POL32, hits give low values",0.862
same,normalized growth,"S. cerevisiae deletion strains, locus YJR066W, strain TOR1, hits give low values",0.049 (active)
same,normalized growth,"S. cerevisiae deletion strains, locus YJR075W, strain HOC1, hits give low values",0.964
same,normalized growth,"S. cerevisiae deletion strains, locus YKL009W, strain mrt4, hits give low values",0.169 (active)
same,normalized growth,"S. cerevisiae deletion strains, locus YKL068W, hits give low values",0.288 (active)
same,normalized growth,"S. cerevisiae deletion strains, locus YKL085W, strain MDH1 (second series), hits give low values",0.17 (active)
same,normalized growth,"S. cerevisiae deletion strains, locus YKL085W, strain MDH1, hits give low values",0.17 (active)
same,normalized growth,"S. cerevisiae deletion strains, locus YKL190W, strain CNB1, hits give low values",0.94
same,normalized growth,"S. cerevisiae deletion strains, locus YKR001C, strain vps1, hits give low values",0.658 (active)
same,normalized growth,"S. cerevisiae deletion strains, locus YLR039C, strain RIC1, hits give low values",0.918
same,normalized growth,"S. cerevisiae deletion strains, locus YLR058C, strain SHM2, hits give low values",0.931
same,normalized growth,"S. cerevisiae deletion strains, locus YLR102C, strain apc9, hits give low values",0.833 (active)
same,normalized growth,"S. cerevisiae deletion strains, locus YLR113W, strain HOG1, hits give low values",0.182 (active)
same,normalized growth,"S. cerevisiae deletion strains, locus YLR262C, strain YPT6, hits give low values",1
same,normalized growth,"S. cerevisiae deletion strains, locus YLR268W, strain sec22, hits give low values",0.78 (active)
same,normalized growth,"S. cerevisiae deletion strains, locus YLR330W, strain CHS5, hits give low values",0.923
same,normalized growth,"S. cerevisiae deletion strains, locus YLR342W, strain FKS1 (second series), hits give low values",1.11
same,normalized growth,"S. cerevisiae deletion strains, locus YLR371W, strain rom2, hits give low values",0.879 (active)
same,normalized growth,"S. cerevisiae deletion strains, locus YLR418C, strain cdc73, hits give low values",0.949
same,normalized growth,"S. cerevisiae deletion strains, locus YML016C, strain PPZ1, hits give low values",0.91 (active)
same,normalized growth,"S. cerevisiae deletion strains, locus YML032C, strain rad52, hits give low values",0.69 (active)
same,normalized growth,"S. cerevisiae deletion strains, locus YML124C, strain tub3, hits give low values",0.853 (active)
same,normalized growth,"S. cerevisiae deletion strains, locus YMR078C, strain ctf18, hits give low values",0.753 (active)
same,normalized growth,"S. cerevisiae deletion strains, locus YMR223W, strain ubp8, hits give low values",0.8 (active)
same,normalized growth,"S. cerevisiae deletion strains, locus YMR263W, strain SAP30, hits give low values",0.877 (active)
same,normalized growth,[3],1.13
same,normalized growth,"S. cerevisiae deletion strains, locus YNL067W, strain RPL9B, hits give low values",0.841 (active)
same,normalized growth,[4],0.944
same,normalized growth,[5],0.671 (active)
same,normalized growth,"S. cerevisiae deletion strains, locus YNL183C, strain NPR1, hits give low values",0.0569 (active)
same,normalized growth,"S. cerevisiae deletion strains, locus YNL233W, strain BNI4, hits give low values",0.923
same,normalized growth,"S. cerevisiae deletion strains, locus YNL250W, strain rad50, hits give low values",0.144 (active)
same,normalized growth,"S. cerevisiae deletion strains, locus YNL271C, strain bni1, hits give low values",0.521 (active)
same,normalized growth,"S. cerevisiae deletion strains, locus YNL298W, strain CLA4, hits give low values",0.162 (active)
same,normalized growth,"S. cerevisiae deletion strains, locus YNL307C, strain MCK1, hits give low values",0.922
same,normalized growth,"S. cerevisiae deletion strains, locus YNL322C, strain KRE1, hits give low values",0.923 (active)
same,normalized growth,"S. cerevisiae deletion strains, locus YNR052C, strain pop2, hits give low values",0.791 (active)
same,normalized growth,"S. cerevisiae deletion strains, locus YOL006C, strain TOP1, hits give low values",0.835
same,normalized growth,"S. cerevisiae deletion strains, locus YOL012C, strain htz1",0.4
same,normalized growth,"S. cerevisiae deletion strains, locus YOL147C, strain pex11, hits give low values",0.825 (active)
same,normalized growth,"S. cerevisiae deletion strains, locus YOR061W, strain CKA2, hits give low values",0.905
same,normalized growth,"S. cerevisiae deletion strains, locus YOR069W, strain VPS5, hits give low values",0.917 (active)
same,normalized growth,"S. cerevisiae deletion strains, locus YOR136W, strain idh2, hits give low values",0.906 (active)
same,normalized growth,"S. cerevisiae deletion strains, locus YOR144C, strain elg1, hits give low values",0.703 (active)
same,normalized growth,"S. cerevisiae deletion strains, locus YOR184W, strain ser1, hits give low values",0.939
same,normalized growth,"S. cerevisiae deletion strains, locus YOR231W, strain MKK1, hits give low values",0.147 (active)
same,normalized growth,"S. cerevisiae deletion strains, locus YOR316C, strain cot1, hits give low values",0.854 (active)
same,normalized growth,[6],0.601 (active)
same,normalized growth,"S. cerevisiae deletion strains, locus YPL241C, strain CIN2, hits give low values",0.932
same,normalized growth,"S. cerevisiae deletion strains, locus YPL256C, strain CLN2, hits give low values",0.167 (active)
same,normalized growth,"S. cerevisiae deletion strains, locus YPR119W, strain clb2, hits give low values",0.861 (active)
same,normalized growth,"S. cerevisiae deletion strains, locus YPR141C, strain kar3, hits give low values",0.113 (active)
same,normalized growth,"S. cerevisiae deletion strains, locus YPR163C, strain tif3, hits give low values",0.585 (active)
same,normalized growth,"S. cerevisiae deletion strains, locus YPR167C, strain met16, hits give low values",0.786 (active)
same,normalized growth,"S. cerevisiae deletion strains, strain wtn01, hits give low values",0.834 (active)
same,normalized growth,"S. cerevisiae strains, strain wild type, hits give low values",0.94
